Reference: publication PMC4336329 (PLoS ONE, 2015)
The campaign covered roughly 310,000 compounds. About 14,000 (4.5%) showed an effect of 50% or more. Effects have a minus sign here. This excerpt belongs to a sample that is enriched for strong results.

Molecular target: human ether-à-go-go-related gene (hERG) potassium channel (human, UniProt Q12809)
Assay: primary screen, population patch clamp on CHO cells stably expressing hERG; higher = less effect of the substance
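Also: peak tail current of the secondary pulse compared with the same well before compound.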

Chain of human ether-à-go-go-related gene (hERG) potassium channel (Q12809 whole entry, looked up): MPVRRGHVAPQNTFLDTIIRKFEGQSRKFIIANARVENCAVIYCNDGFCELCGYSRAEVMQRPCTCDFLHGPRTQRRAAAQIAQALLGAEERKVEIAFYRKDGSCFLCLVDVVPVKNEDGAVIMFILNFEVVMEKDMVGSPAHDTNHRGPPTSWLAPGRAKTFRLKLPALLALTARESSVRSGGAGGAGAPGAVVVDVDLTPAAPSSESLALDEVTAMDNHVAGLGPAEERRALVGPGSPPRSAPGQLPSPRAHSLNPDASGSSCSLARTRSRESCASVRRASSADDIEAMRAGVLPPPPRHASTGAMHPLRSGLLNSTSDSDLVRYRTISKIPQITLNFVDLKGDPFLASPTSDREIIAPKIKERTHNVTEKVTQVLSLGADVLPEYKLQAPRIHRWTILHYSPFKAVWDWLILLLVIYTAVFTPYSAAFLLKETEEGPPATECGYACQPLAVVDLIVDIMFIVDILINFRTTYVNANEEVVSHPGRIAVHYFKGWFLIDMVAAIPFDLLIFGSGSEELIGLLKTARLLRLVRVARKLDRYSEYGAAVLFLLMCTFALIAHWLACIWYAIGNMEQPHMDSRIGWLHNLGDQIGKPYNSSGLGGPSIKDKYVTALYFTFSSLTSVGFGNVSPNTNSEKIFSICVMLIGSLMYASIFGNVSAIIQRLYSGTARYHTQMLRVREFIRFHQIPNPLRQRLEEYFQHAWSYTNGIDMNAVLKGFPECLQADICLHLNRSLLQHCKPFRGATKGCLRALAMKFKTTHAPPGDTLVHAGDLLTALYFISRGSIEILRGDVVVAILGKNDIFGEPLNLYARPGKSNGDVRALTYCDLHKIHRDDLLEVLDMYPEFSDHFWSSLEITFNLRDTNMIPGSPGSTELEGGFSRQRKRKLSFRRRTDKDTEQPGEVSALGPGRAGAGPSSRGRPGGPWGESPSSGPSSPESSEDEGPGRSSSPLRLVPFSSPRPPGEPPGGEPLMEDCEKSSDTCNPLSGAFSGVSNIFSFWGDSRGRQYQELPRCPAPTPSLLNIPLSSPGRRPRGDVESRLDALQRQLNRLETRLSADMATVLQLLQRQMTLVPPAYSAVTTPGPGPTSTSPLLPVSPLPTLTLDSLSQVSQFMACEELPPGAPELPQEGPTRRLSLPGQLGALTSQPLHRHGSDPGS

| SMILES | hERG current change (%, negative = inhibition) at 10uM [%] |
| --- | --- |
| O=C(CN(C(=O)C1CSC(=O)C1)c1ccccc1F)NCc1ccc2c(c1)OCO2 (centres unmarked) | -12.4 |
| O=C(NCCc1ccccc1)/C(=C\c1ccc([N+](=O)[O-])cc1)NC(=O)c1ccc(Br)cc1 | -37.8 |
| COc1ccc(Cl)cc1N1CCN(CCNC(=O)Nc2ccccc2C)CC1 | -40.1 |
| CC(Oc1ccc2c(-c3ccccc3)cc(=O)oc2c1)C(=O)NCCCn1ccnc1 (centres unmarked) | -52.5 |
| CCOc1cccc(-c2nn3c(-c4ccccn4)nnc3s2)c1 | 6.33 |
| CCc1ccc(C2=NNC(=Nc3c(C)n(C)n(-c4ccccc4)c3=O)SC2)cc1 | 34.4 |
| COCCn1c(SCCN2CCCCC2)nc2ccccc2c1=O | -78.4 |
| CC(C)[C@H](NC(=O)c1ccco1)C(=O)OCC(=O)N1CC(=O)Nc2ccccc21 | 13.3 |
| O=c1ccc(-c2nc3cc(Cl)ccc3n2Cc2ccccc2)c[nH]1 | -73.9 |
| CCCCOC(=O)c1ccc(NC(=O)CSC2=Nc3ccccc3C3CC=NN23)cc1 (centres unmarked) | 15.4 |
| CC1CN(c2ncnc3c2cnn3-c2ccc(Cl)cc2)CC(C)O1 (centres unmarked) | 0.749 |
| Cc1nccn1CCCNC(=O)CC1C(=O)NCCN1Cc1ccccc1C(F)(F)F (centres unmarked) | 9.64 |
| Cc1ccccc1-c1noc(-c2ccccc2C(=O)NCC2CCCO2)n1 (centres unmarked) | -3.02 |
| O=C(CSc1nc(O)c(C2CCCCC2)c(=O)[nH]1)Nc1ccc(F)cc1 | 22.4 |
| O=C1OCCC1Sc1nc2ccccc2c(=O)n1-c1ccc(F)cc1 (centres unmarked) | 8.7 |
| O=C(NCc1ccccc1Cl)c1ccc2c(=O)n(CCCN3CCCC3=O)c(=S)[nH]c2c1 | -8.83 |
| COc1ccc(N2CCN(CC(O)COc3ccc(C)c(C)c3)CC2)cc1.Cl (centres unmarked) | -43.7 |
| N#Cc1cc2[nH]c3ccccc3c2[n+](-c2ccc([N+](=O)[O-])cc2)c1N.[Cl-] | -65.1 |
| CCCCOc1nc2ccccc2c(=O)n1-c1ccccc1 | -11.6 |
| O=C(NCc1ccc(F)cc1)c1ccc(CS(=O)Cc2ccccc2Cl)o1 (centres unmarked) | -37.3 |
| COCCNCC1C(Oc2ccc(Cl)cc2)C(=O)N1c1ccccc1C.Cl (centres unmarked) | -8.44 |
| Cc1ccc(NC(=O)C2CC2c2ccccc2)cc1 (centres unmarked) | 2.96 |
| COc1ccc(C(CNC(=O)C(C)(C)Oc2ccc(Cl)cc2)N2CCCCC2)cc1 (centres unmarked) | -53.8 |
| CN(C)c1cc(NC(=O)CNC(C)(C)CC(C)(C)C)c2ccccc2n1.O=C(O)C(=O)O | -69.9 |
| N/C(Cc1ccc([N+](=O)[O-])cc1)=N\OC(=O)C(c1ccccc1)c1ccccc1 | -66.9 |
| Cc1ccccc1CSc1nnc(-c2cccs2)n1Cc1ccco1 | -41.7 |
| Fc1cccc2sc(Nc3nnc(-c4ccccc4)o3)nc12 | 20.5 |

| SMILES | hERG current change (%, negative = inhibition) at 10uM [%] |
| --- | --- |
| CC(C)N1C(=S)SC2CS(=O)(=O)C=C21 (centres unmarked) | -5.07 |
| O=C(O)C(=O)O.c1ccc(CC2CCN(Cc3ccccn3)CC2)cc1 | -23.1 |
| CC(C)C(=O)Nc1c(-c2ccc(Cl)cc2)c(=O)c2ccccc2n1C | 20.9 |
| COCCNC(=O)CSc1nc2nn(-c3ccccc3)c(=O)c-2c2n1CCCCC2 | 23.2 |
| O=C(NNC(=O)c1ccc(-n2cncn2)c([N+](=O)[O-])c1)c1ccccc1 | 9.34 |
| Cc1ccc(Cl)cc1NC(=O)CN1CCN(S(=O)(=O)N2CCC(C)CC2)CC1 | -41.3 |
| CCOc1ccccc1Oc1c(C)oc2cc(OC(=O)N3CCOCC3)ccc2c1=O | 4.41 |
| Cc1c(C(=O)Nc2cccc(S(=O)(=O)N3CCCC3)c2)oc2ccccc12 | 5.98 |
| c1ccc(-c2nc(N3CCCC3)nc3ccccc23)cc1 | 8.87 |
| COc1ccccc1Nc1nc(N)nc(CN2CCN(Cc3ccccc3)CC2)n1 | -73.2 |
| CN(C)S(=O)(=O)c1cc(C(=O)Nc2ccccc2C(=O)NC2CC2)ccc1Cl | -62.2 |
| CC(C)(C)NC(=O)CCC1COc2ccccc2O1 (centres unmarked) | -4.27 |
| CCn1cc(CN2CCC(C(=O)Nc3cccc(-c4cccc(Cl)c4)c3)CC2)cn1 | -67.9 |
| CCOC(=O)N1CCN(c2ccc(Cl)c(Cl)c2)CC1 | -11.1 |
| Cc1c(C=O)c2ccccc2n1Cc1ccc([N+](=O)[O-])cc1 | -78.1 |
| CC(C)COP(=O)(c1ccc(N(C)C)cc1)C(O)c1ccc(Br)cc1 (centres unmarked) | 8.63 |
| O=C(NC1CC(=O)N(c2ccc(F)cc2)C1)N1CCN(C(=O)c2ccco2)CC1 (centres unmarked) | -63 |
| CN(C)c1ccc(/C=C(/NC(=O)c2ccccc2)C(=O)NCCN2CCOCC2)cc1 | 4.15 |
| CN(C)c1cc(-c2ccc(Br)cc2)oc(=O)c1Cl | 15.5 |
| CC(=O)Nc1ccc2nc(CN3CCN(CC(C)C)C(CCO)C3)ccc2c1 (centres unmarked) | 17 |
| Cl.O=C(c1ccco1)N1CCN(C/C=C/c2ccccc2)CC1 | -38 |
| CCN(CC)CCn1c2c(c(SCC(=O)Nc3cc(C)on3)nc1=O)CCCC2 | -25 |
| COCCCn1c(-c2ccco2)nc2ccccc2c1=O | -16 |
| CCN(CCCNC(=O)C1CCC(=O)N1C1CCCC1)c1cccc(C)c1 (centres unmarked) | -2.31 |
| CCN(CC)C(=O)CSC1=Nc2ccccc2C2=NC(c3ccccc3)C(=O)N12 (centres unmarked) | -46.4 |
| CCOC(=O)N1CCN(C(=O)c2cc3c(=O)n4cccc(C)c4nc3s2)CC1 | -9.84 |
